Measured values reported in the supplement of paper PMC10849652.
Of roughly 7,900 targets only a part is listed; those with a hit were picked by preference. About 0.6% of all pairs of compound and target were hits.

These targets were tested with CN(C)CC(=O)Nc1ccc2[nH]c(=O)c3ccccc3c2c1 (assay: log2 fold change, soluble protein after heating vs DMSO (PISA); higher = thermal stabilisation; K562 cells, 10 uM, 30 min; active = over 0.2 and 3.5 SD of the protein, either way, in both replicates (recomputed)).
How it was run: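 K562 cells (2×10^6 cells/mL) were treated with 10 μM compound for 30 min, and aliquots were heated for 3 min over 48°C-58°C. Pooled aliquots were extracted in PBS with 0.5% NP-40 at 4°C, and the supernatant after 21,000xg for 90 min was measured by TMTpro 16plex LC-MS/MS with channel sums equalised. Reported thermal stability, relative to control samples and from duplicates, is a log2 fold change.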

UniProt Q9NRR8, sequence (Q9NRR8 whole entry, looked up): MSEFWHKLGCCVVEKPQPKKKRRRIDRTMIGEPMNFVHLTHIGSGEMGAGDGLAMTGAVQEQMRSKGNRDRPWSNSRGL
UniProt O75208, sequence (O75208 whole entry, looked up): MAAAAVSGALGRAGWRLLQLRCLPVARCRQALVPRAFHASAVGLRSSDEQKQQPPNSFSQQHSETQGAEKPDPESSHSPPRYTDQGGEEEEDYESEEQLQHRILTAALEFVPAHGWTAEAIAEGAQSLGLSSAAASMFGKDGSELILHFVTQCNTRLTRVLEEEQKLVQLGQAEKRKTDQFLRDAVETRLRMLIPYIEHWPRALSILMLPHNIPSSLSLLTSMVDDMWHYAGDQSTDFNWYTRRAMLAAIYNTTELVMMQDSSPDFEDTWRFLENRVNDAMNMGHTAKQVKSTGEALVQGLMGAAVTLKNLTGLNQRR
UniProt O95319, sequence (O95319 whole entry, looked up): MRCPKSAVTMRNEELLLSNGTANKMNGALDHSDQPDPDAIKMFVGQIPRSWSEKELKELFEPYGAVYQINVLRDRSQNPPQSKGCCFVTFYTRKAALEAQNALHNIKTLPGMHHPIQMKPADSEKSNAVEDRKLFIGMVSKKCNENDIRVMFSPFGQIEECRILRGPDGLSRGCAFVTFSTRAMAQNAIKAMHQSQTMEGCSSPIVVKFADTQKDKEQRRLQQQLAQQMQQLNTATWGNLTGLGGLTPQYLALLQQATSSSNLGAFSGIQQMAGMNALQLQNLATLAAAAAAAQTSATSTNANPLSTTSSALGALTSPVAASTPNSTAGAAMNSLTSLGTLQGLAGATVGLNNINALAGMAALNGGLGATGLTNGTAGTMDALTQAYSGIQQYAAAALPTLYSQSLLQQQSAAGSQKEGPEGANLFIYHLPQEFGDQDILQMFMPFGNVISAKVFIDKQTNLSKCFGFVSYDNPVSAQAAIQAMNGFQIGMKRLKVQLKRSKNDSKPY
UniProt Q9NYV4, sequence (Q9NYV4 whole entry, looked up): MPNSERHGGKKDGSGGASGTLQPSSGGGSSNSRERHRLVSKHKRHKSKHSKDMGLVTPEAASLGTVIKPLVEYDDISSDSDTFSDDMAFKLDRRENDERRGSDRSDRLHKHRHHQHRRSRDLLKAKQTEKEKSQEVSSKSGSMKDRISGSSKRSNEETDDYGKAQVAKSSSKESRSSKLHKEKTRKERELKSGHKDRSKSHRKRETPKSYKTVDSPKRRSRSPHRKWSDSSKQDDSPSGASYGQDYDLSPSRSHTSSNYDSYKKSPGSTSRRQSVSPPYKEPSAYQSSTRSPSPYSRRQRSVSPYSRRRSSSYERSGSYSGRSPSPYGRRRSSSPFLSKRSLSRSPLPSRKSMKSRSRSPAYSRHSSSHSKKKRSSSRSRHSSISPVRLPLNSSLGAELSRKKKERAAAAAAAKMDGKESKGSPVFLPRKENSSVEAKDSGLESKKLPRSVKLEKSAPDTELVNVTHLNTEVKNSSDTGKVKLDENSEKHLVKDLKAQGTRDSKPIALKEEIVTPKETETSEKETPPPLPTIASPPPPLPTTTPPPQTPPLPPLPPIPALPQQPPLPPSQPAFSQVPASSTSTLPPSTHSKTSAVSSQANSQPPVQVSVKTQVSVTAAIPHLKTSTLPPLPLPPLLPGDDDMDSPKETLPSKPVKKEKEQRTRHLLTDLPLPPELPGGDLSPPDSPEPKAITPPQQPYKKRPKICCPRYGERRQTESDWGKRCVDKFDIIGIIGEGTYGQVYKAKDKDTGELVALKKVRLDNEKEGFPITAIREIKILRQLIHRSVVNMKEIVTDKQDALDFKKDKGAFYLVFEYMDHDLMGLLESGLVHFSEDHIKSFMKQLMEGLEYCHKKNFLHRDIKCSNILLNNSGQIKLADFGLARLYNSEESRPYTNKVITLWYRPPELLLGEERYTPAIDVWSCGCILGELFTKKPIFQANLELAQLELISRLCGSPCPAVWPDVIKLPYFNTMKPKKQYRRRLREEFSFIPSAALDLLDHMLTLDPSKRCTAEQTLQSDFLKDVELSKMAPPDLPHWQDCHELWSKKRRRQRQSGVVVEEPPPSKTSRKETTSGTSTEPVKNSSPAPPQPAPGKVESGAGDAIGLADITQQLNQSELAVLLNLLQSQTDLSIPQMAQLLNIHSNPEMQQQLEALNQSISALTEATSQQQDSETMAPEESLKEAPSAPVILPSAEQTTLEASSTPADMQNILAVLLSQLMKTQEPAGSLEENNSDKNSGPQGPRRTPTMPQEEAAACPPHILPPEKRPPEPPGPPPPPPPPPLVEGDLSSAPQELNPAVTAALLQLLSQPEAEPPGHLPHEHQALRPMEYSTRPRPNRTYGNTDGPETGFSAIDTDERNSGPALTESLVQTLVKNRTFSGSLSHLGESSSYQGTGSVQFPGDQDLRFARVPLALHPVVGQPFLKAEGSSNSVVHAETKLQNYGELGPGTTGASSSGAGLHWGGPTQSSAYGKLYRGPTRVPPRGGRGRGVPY
UniProt Q9NPF2, sequence (Q9NPF2 whole entry, looked up): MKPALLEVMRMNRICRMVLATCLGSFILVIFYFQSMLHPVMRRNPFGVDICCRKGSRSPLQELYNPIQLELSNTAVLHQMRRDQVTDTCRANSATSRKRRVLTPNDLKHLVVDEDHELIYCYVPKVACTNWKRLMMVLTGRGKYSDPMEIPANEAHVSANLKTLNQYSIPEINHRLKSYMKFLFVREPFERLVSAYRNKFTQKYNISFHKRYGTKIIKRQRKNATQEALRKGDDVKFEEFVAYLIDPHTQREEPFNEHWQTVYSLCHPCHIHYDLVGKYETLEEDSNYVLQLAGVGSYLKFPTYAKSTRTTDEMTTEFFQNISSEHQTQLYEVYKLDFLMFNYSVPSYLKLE
UniProt P42574, sequence (P42574 whole entry, looked up): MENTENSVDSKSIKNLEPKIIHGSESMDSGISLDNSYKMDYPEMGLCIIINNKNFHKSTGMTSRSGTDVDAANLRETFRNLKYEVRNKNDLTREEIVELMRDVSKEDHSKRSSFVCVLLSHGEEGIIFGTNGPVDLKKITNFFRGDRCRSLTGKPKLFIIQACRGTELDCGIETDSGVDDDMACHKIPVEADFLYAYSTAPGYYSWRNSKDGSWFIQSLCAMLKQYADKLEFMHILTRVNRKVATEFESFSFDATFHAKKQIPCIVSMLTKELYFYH
UniProt P35219, sequence (P35219 whole entry, looked up): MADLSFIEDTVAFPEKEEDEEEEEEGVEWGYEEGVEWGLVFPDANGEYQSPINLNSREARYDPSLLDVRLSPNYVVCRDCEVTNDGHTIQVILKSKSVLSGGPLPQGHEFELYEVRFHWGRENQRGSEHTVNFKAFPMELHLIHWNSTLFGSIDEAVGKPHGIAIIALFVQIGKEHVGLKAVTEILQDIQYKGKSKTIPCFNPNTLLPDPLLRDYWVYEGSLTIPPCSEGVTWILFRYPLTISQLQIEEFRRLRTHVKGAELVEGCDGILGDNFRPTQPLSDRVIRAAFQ
UniProt Q00534, sequence (Q00534 whole entry, looked up): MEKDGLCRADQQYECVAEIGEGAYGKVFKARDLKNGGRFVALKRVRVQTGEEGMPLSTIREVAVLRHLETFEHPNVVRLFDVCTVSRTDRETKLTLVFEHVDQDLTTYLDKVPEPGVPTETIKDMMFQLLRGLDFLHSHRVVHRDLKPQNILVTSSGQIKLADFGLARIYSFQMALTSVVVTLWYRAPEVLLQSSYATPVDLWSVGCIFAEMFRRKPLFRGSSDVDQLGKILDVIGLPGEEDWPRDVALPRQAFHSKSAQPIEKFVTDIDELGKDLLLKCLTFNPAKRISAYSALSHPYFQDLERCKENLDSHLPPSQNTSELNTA
UniProt P00915, sequence (P00915 whole entry, looked up): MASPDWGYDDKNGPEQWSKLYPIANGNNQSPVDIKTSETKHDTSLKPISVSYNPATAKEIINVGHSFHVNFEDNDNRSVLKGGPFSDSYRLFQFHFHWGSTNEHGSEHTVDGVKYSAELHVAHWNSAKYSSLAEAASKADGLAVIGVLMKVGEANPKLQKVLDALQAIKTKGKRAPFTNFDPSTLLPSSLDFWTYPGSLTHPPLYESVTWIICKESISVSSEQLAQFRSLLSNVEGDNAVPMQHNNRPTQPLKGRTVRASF
UniProt P51946, sequence (P51946 whole entry, looked up): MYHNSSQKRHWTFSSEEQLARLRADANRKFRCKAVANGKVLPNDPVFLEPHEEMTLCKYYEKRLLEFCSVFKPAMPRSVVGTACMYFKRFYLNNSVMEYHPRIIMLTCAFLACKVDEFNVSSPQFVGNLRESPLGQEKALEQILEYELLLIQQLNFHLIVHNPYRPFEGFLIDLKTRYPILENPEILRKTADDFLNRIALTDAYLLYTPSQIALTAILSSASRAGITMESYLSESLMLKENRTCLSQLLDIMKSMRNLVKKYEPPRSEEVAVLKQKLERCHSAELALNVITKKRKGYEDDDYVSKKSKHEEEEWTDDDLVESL
UniProt Q16740, sequence (Q16740 whole entry, looked up): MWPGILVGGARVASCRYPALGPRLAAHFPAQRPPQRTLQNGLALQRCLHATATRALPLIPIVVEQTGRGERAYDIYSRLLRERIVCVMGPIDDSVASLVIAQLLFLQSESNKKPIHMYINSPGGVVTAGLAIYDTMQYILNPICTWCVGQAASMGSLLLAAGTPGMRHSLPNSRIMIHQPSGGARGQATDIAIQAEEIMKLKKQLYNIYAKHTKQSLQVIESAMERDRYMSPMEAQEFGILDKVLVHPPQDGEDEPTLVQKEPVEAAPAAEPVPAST
UniProt Q9Y6K0, sequence (Q9Y6K0 whole entry, looked up): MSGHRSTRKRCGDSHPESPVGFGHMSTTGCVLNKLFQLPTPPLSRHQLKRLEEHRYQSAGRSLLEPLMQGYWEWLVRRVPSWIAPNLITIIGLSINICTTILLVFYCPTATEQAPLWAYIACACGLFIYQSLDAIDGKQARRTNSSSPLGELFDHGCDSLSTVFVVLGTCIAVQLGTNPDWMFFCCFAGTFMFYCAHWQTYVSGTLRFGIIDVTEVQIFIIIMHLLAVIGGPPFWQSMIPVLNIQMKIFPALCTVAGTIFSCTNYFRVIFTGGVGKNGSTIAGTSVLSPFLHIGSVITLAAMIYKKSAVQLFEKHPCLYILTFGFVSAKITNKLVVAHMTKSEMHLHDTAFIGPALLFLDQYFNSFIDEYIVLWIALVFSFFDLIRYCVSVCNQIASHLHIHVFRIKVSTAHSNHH

log2 fold change, inactive:
CNOT1 (UniProt A5YKK6) 0.061
CPSF1 (UniProt Q10570) -0.104
CLUH, A0A494C0R8 0.116
CEPT1 (UniProt Q9Y6K0) 0.059
CELF2 isoform 3 (UniProt O95319) 0.006
CDC42SE1 (UniProt Q9NRR8) 0.05
CASP3 (UniProt P42574) -0.021
CDK12 (UniProt Q9NYV4) -0.027
COQ9 (UniProt O75208) 0.018
COMMD2 (UniProt Q86X83) -0.108
CDK6 (UniProt Q00534) 0.007
CA8 (UniProt P35219) -0.002
CA1 (UniProt P00915) -0.002
CLSPN (UniProt Q9HAW4) -0.048
CCNH (UniProt P51946) -0.019
CLPP (UniProt Q16740) 0.017
CHD4 isoform 2 (UniProt Q14839) 0.048
CAMSAP1 isoform 3 (UniProt Q5T5Y3) -0.232
CCDC57 (UniProt Q2TAC2) -0.034
CHST11 (UniProt Q9NPF2) -0.045
CRLF3 (UniProt Q8IUI8) 0.024
CAD (UniProt P27708) 0.022
